# Compounds with a hit are over-represented: about 18% of the library has one in this group of screens.
# TDP1 cell noCPT: qHTS for Inhibitors of human tyrosyl-DNA phosphodiesterase 1 (TDP1): qHTS in cells in absence of CPT; DT40 Tdp1-/- hTDP1 cells, no CPT, ATP luminescence, 48 h; Potency, µM (top dose mostly 46.2 µM), inactives show top-dose activity change, negative = growth inhibition, actives largely listed as inhibitors; 420,000 compounds, 15% hits; AID 686978, 2013; further: potency means the concentration at half of the fitted maximal effect; on the % scale 0 is the no-effect control and ±100 the full control effect; nearly all actives have a fitted effect of over 55% in size
#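 Growth kinetics read by CellTiter-Glo luminescence after ≥48 hr at 37 °C. Cells: DT40 Tdp1-/- stably carrying human TDP1, 400 per well, compound exposure in the absence of CPT (DMSO vehicle).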
# HepG2 tox: HepG2 cytotoxicity, counter-screen for TGF-b inhibitors; AID 588856; 410,000 compounds, 0.76% hits; Potency, µM (doses to about 46.1 µM), inactives show at the top dose activity change, negative = cytotoxicity, most hits filed as cytotoxic; HepG2 CAGA-GFP viability, ATP luminescence, 18 h; further: potency means the concentration at half of the fitted maximal effect
#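 HepG2 CAGA-GFP cells (1000/well, DMEM with 1% FBS) received compound, then TGF-beta at 500 pg/mL final, and were incubated 18 hours at 37 degrees C. Viability was read by CellTiter-Glo luminescence. Media-only wells were set as complete cell-killing and DMSO as no toxicity.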
# IL1B secr inh: blocks inflammasome-driven IL-1 beta release | THP-1 LPS/ATP IL-1B secretion, AlphaLISA, 16 h; active compounds read low | activity change, % at 57.5 µM | 360,000 compounds, 4.7% hits | AID 743279; in the data active means activity change below about -50%; inconclusive means mostly about -30% to -49%; further: on the % scale 0 is the no-effect control and ±100 the full control effect
#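 Secreted IL-1B measured by AlphaLISA bead assay after 16 h compound exposure of THP-1 cells; compounds (final up to 57.5 uM) added 1 h before LPS (250 ng/mL) and ATP (1.25 mM) stimulation; lower signal means less secretion.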
# TGFb SMAD3 inh: blocks TGF-b signaling; HepG2 CAGA-GFP TGF-b/SMAD3 reporter, GFP fluorescence, 18 h; TGF-beta stimulated, 500 pg/mL final; Potency, µM (highest dose often 46.1 µM), inactives show at the highest dose activity, negative = inhibition, most hits filed as inhibitors; 410,000 compounds, 1.2% hits; further: potency means the concentration at half of the fitted maximal effect; on the % scale 0 is the no-effect control and ±100 the full control effect; nearly all actives have a fitted effect of over 65% in size
#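 Inhibition was scored as loss of TGF-beta-induced (500 pg/mL final, 18 hours, 37 degrees C) GFP in HEPG2 cells carrying a CAGA-GFP reporter, in DMEM with 1% FBS. Well GFP was summed per cell; Activity was normalised to unstimulated and stimulated DMSO wells, then concentration-response fitting.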
# DT40 TDP1 CPT: growth inhibition of DT40 Tdp1-/-;hTDP1 cells with camptothecin (screen for TDP1 inhibitors); 420,000 compounds, 12% hits; chicken DT40 Tdp1-/-;hTDP1 cells + 20 nM CPT, ATP luminescence, 48 h; Potency, µM (highest dose often 46.2 µM), without a hit: at the highest dose activity change, negative = growth inhibition, actives largely listed as inhibitors; further: potency means the concentration at half of the fitted maximal effect; on the % scale 0 is the no-effect control and ±100 the full control effect; nearly all actives have a fitted effect of over 55% in size
#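 Cell growth measured by CellTiter-Glo luminescence after a minimum 48 h, 37 C compound exposure with 20 nM CPT in Tdp1-knockout DT40 cells stably expressing hTDP1, seeded 400/well; qHTS titration format.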
# TDP1 inh: blocks human tyrosyl-DNA phosphodiesterase 1; recombinant TDP1, AlphaScreen DNA substrate cleavage; Potency, µM (top dose mostly 130 µM), for inactives: at the top dose activity change, negative = inhibition, hits mostly inhibitors; 350,000 compounds, 0.28% hits; AID 485290; further: potency means the concentration at half of the fitted maximal effect; on the % scale 0 is the no-effect control and ±100 the full control effect; nearly all actives have a fitted effect of over 40% in size
# Target sequence (Q9NUW8 whole entry, looked up): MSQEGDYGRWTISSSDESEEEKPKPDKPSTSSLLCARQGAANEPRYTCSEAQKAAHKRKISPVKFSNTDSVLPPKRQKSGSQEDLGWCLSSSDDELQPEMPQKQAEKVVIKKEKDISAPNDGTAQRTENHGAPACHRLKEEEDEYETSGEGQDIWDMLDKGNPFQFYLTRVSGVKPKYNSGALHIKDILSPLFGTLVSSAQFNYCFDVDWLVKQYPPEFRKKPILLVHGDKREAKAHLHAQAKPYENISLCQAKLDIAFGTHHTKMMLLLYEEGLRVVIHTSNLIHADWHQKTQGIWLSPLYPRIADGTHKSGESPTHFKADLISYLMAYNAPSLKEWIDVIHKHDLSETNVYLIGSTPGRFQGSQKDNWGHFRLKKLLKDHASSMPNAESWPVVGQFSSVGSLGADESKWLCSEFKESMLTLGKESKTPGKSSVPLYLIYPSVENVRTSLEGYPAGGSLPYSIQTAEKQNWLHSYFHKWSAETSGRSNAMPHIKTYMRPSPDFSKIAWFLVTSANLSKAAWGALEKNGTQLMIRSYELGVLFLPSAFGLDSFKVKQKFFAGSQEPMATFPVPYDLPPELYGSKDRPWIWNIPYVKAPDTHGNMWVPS
#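 Here, a 5' biotin and 3' phosphotyrosine-FITC DNA oligonucleotide reports Tdp1 activity: intact substrate bridges AlphaScreen beads, while cleavage leaves a 3' phosphate and drops signal. All incubations at room temperature.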
# Active calls of the source: *; ? = inconclusive; / = no result given; [ ] = remark or other dose. Unless noted, the call rests on the fitted dose curve; in most records, active means well fitted curve in the direction sought with a large enough effect; inconclusive means small, poorly fitted or top-dose-only effect, or another doubt; inactive means no such curve, though single readings can be large; an effect the other way counts as inactive or inconclusive.
SMILES,TDP1 cell noCPT,HepG2 tox,IL1B secr inh,TGFb SMAD3 inh,DT40 TDP1 CPT,TDP1 inh
O=S(=O)(c1ccccc1)N1CCN(c2nc(-c3cccs3)nc3ccccc23)CC1,?,-26%,/,-2%,13µM*,1%
CCOC(=O)Cc1csc(NC(=O)COc2ccc(N(C)S(=O)(=O)c3cccs3)cc2)n1,29µM*,-19%,-5,?,?,4%
O=C(CSc1nnc(-c2ccc3c(c2)OCO3)o1)Nc1ncc(C(F)(F)F)cc1Cl,16µM*,-10%,25,-4%,?,7%
Fc1ccc(C(Nc2ccccn2)c2c[nH]c3ccccc23)cc1 (stereo not drawn),?,-29%,-22,?,?,4%
CC1CN(c2cc(=O)n(-c3ccccc3)c(=O)[nH]2)CC(C)O1 (stereo not drawn),1%,-5%,8,-5%,6%,-5%
c1cc(CNc2ccc3c(c2)OCCO3)ccn1,-3%,10%,8,15%,-29%,3%
CCN1C(=O)[C@H]2[C@@H](c3ccc(-c4ccc(F)cc4)c(OC)c3)N[C@@](C)(C(=O)OC)[C@H]2C1=O,?,-13%,-16,-13%,13µM*,/
COc1ccc(OC)c(NC(=O)c2cc(-c3ccc(Cl)s3)nc3ccccc23)c1,15µM*,3%,/,6%,-28%,-3%
Cc1c(CCC(=O)NC2CC2)c(=O)oc2c(C)c(O)ccc12,-16%,-14%,?,2%,8%,/
CCCCNC(=O)c1nc(C2CCN(S(=O)(=O)c3ccccc3C(F)(F)F)CC2)oc1-c1ccccc1,16µM*,-7%,3,-14%,23µM*,/
Cc1ccc(CC(=O)N(C)CC(=O)Nc2ccc(N3CCOCC3)cc2)cc1C,-20%,-15%,2,12%,13µM*,/
O=C(COc1ccccc1Br)Nc1ccc2c(c1)OCCCO2,-28%,2%,-8,-2%,-19%,-8%
COc1ccc(S(=O)(=O)n2nc(C)cc2C)cc1OC,19%,2%,-13,-2%,-2%,/
O=C(COC(=O)c1cc([N+](=O)[O-])ccc1N1CCOCC1)NCc1ccccc1,-11%,0%,-16,-1%,-6%,/
Nc1ncnc(Sc2ccc(Cl)cc2)c1[N+](=O)[O-],5.8µM*,-37%,?,-7%,4.6µM*,2%
CCOc1ccc(C(=O)Nc2ccc3oc(-c4ccncc4)nc3c2)cc1,-29%,7%,/,-1%,-21%,/
COc1ccccc1CNc1nc2cc(-c3ccsc3)sc2c(=O)n1C,?,-8%,64,?,?,/
O=C(CSc1nc2c([nH]c3ccccc32)c(=O)n1-c1ccccc1)Nc1ccc2c(c1)OCO2,23µM*,-31%,/,-7%,?,2%
CCOC(=O)Cn1c(=N)n(Cc2ccc(C(C)(C)C)cc2)c2ccccc21,13µM*,-52%,/,?,?,3%[2.28 µM]
Cc1ccc(OCc2cc(C(=O)N3CCCC(O)C3)no2)cn1 (stereo not drawn),0%,13%,24,9%,1%,4%
Cc1ccc(NC(=O)CSc2nc(=O)n(Cc3ccco3)c3c2CCC3)cc1F,?,-25%,/,?,?,5%
O=C(CCNC(=O)c1ccccc1Cl)Nc1nc2ccccc2s1,1%,1%,8,4%,1%,0%
CN1CCN(C2Cc3ccc(F)cc3Sc3cc(F)c(Cl)cc32)CC1 (stereo not drawn),10µM*,20µM*,-97*,?,18µM*,/
Cc1ccc(Sc2nnc(Cc3ccccc3)c3ccccc23)cc1,23µM*,18µM*,-89*,14µM*,26µM*,0%

# Assay outcomes deposited in PubChem BioAssay by National Center for Advancing Translational Sciences (NCATS).
